Assay results taken from PubChem BioAssay.
A number with no mark means an inactive call. The list shows a part of the results. Calls of active or inactive are those of the source.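 Rule for the calls, unless noted: active = membrane potential signal moves up or down beyond 5 SD from buffer-only wells, on both duplicate plates; inactive = the rest.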

Assays:
[1] = parental HEK293 membrane potential modulation, confirmation, counter-screen for TRPC6 modulator project, cell-based (AID 488924); conditions: parental HEK293, membrane potential dye fluorescence; at 10 µM
[2] = modulation of acetylcholine-evoked membrane potential, parental HEK293, confirmation, counter-screen for TRPC6 modulator project, cell-based, second counter-screen, membrane potential dye (AID 488926;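 active = membrane potential signal drops by more than 5 SD from the mean control signal, in both duplicate plates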;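 for inhibition: plate controls were acetylcholine ECmax control wells for no effect and buffer only wells for full effect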); conditions: parental HEK293, membrane potential dye fluorescence, at 10 µM, after compound, maximal acetylcholine stimulation; active compounds read high
[3] = test system: Transient receptor potential cation channel subfamily C member 4 (mouse); assay: TRPC4 modulation by TRPC6 hit compounds, confirmation, selectivity assay for TRPC6 modulator project, cell-based, HEK293 TRPC4/mu-opioid, membrane potential dye, mouse (AID 488927;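 active = membrane potential signal moved up or down beyond 5 SD of buffer control wells, in both duplicate plates, actives on both sides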;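 for percent change from control (negative = decrease, positive = increase): plate controls were assay buffer wells for no effect and DAMGO maximal-effect wells for full effect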); conditions: membrane potential fluorescence, at 10 µM
[4] = test system: TRPC4 (transient receptor potential cation channel C4), mouse; assay: TRPC4 inhibition by TRPC6 hit compounds, confirmation, selectivity assay for TRPC6 modulator project, cell-based, second screen, HEK293 TRPC4/mu-opioid, membrane potential dye (AID 488928;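 active = drop in membrane potential signal beyond 5 SD of the control wells in both duplicate plates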;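 note: TRPC4 counter screen for TRPC6 hits run under conditions tuned for TRPC6 not TRPC4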); conditions: membrane potential dye fluorescence, at 10 µM, stimulated with maximal-effect DAMGO; active compounds read high
[5] = target: Short transient receptor potential channel 6 (Mus musculus) (UniProt Q61143); assay: mouse TRPC6 channel inhibitors, confirmation, HEK293 cells, membrane potential dye, duplicate (AID 488960;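 active = fluorescence ratio falls more than 5 SD below the full-stimulation control mean, in both duplicate runs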;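 for inhibition: integrated fluorescence ratio of peak minus minimum over baseline after agonist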); conditions: ACh-evoked depolarization, at 10 µM; active compounds read high
Chain of Short transient receptor potential channel 6 (Mus musculus) (Q61143 whole entry, looked up): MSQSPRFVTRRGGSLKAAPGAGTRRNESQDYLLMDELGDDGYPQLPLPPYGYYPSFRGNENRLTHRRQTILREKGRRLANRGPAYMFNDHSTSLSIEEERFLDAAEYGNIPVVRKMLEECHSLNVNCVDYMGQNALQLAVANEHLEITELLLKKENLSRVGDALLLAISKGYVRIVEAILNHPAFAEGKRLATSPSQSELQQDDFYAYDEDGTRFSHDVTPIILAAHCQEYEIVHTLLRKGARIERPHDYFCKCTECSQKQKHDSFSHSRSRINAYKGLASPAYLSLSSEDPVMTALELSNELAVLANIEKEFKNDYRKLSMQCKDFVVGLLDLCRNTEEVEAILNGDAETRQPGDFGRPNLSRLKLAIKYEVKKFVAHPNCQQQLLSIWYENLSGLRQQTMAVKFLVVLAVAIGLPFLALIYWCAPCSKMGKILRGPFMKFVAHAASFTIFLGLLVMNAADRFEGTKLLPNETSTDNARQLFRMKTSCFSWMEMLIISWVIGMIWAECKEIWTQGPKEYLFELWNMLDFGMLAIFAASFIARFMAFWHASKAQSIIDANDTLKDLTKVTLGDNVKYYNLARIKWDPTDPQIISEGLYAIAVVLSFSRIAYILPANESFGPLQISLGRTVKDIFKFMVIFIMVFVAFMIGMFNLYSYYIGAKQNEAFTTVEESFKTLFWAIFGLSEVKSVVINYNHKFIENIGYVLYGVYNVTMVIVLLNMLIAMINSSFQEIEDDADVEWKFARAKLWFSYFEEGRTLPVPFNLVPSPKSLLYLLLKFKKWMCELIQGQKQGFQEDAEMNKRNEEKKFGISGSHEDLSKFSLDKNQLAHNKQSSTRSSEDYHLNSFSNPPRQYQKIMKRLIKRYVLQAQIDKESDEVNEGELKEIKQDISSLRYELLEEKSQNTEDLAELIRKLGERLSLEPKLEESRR

[6] = target: Short transient receptor potential channel 6 (Mus musculus) (UniProt Q61143); assay: mouse TRPC6 channel activators, confirmation, HEK293 cells, membrane potential dye, duplicate (AID 488961;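 active = ratio signal rise beyond 5 SD above unstimulated control wells' mean, seen in both duplicate runs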;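 for activation: plate controls were buffer EC0 wells for no effect and acetylcholine ECmax response for full effect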); conditions: HEK293-TRPC6 membrane potential dye fluorescence, FDSS, at 10 µM; active compounds read high
[7] = thallium flux activation in parental CHO cells, counter-screen for KCNQ1 potentiator project (AID 493006;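 active = duplicate-averaged activation above buffer control mean plus 5 SD of those controls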;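 note: fluorescence ratio of max minus min over baseline after K+ and Tl+ depolarization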); conditions: parental CHO-K1 cells, FluxOR thallium flux, at 10 µM; active compounds read high
[8] = target: Potassium voltage-gated channel subfamily KQT member 1 (Homo sapiens) (UniProt P51787); assay: KCNQ1 potassium channel potentiators, confirmation, FluxOR thallium flux, CHO cells, duplicates (AID 493007;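 active = potentiation averaged over duplicate wells exceeding buffer-only control mean by more than 3 SD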;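 note: cells depolarized by a potassium plus thallium sulfate stimulus after compound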); conditions: KCNQ1 cell line, FluxOR thallium flux fluorescence, at 10 µM; active compounds read high, % of reference activator effect, buffer zero
Chain of Potassium voltage-gated channel subfamily KQT member 1 (Homo sapiens) (P51787 whole entry, looked up): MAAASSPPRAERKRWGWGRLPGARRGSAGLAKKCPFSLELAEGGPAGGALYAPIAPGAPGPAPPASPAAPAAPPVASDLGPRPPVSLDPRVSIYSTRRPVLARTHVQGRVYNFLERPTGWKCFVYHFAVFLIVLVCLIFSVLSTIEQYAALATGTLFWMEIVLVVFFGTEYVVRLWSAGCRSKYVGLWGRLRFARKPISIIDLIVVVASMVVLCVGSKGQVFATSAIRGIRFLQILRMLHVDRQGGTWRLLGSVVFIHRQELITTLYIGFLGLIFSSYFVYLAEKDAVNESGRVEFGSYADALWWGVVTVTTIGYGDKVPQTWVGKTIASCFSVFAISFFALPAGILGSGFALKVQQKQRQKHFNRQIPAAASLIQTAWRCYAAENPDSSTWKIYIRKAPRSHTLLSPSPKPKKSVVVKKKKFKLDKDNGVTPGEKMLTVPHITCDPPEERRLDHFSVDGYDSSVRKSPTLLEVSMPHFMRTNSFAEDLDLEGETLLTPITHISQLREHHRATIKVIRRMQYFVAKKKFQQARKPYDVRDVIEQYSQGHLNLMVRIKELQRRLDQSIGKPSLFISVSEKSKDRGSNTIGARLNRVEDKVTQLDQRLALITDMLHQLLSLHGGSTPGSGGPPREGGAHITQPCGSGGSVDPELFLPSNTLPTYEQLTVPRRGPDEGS

[9] = target: Potassium voltage-gated channel subfamily KQT member 2 (Rattus norvegicus) (UniProt O88943); assay: rat KCNQ2 channel potentiation, selectivity assay for KCNQ1 potentiator project, KCNQ2-CHO-K1 cells (AID 493009;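 active = mean duplicate potentiation above the buffer control mean plus 5 SD of buffer wells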;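 note: assay conditions were tuned for KCNQ1 rather than KCNQ2 modulators; signal is max minus min fluorescence divided by baseline after thallium stimulus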); conditions: FluxOR thallium flux fluorescence, at 10 µM; active compounds read high, scaled: buffer 0, activator control 100
Chain of Potassium voltage-gated channel subfamily KQT member 2 (Rattus norvegicus) (O88943 whole entry, looked up): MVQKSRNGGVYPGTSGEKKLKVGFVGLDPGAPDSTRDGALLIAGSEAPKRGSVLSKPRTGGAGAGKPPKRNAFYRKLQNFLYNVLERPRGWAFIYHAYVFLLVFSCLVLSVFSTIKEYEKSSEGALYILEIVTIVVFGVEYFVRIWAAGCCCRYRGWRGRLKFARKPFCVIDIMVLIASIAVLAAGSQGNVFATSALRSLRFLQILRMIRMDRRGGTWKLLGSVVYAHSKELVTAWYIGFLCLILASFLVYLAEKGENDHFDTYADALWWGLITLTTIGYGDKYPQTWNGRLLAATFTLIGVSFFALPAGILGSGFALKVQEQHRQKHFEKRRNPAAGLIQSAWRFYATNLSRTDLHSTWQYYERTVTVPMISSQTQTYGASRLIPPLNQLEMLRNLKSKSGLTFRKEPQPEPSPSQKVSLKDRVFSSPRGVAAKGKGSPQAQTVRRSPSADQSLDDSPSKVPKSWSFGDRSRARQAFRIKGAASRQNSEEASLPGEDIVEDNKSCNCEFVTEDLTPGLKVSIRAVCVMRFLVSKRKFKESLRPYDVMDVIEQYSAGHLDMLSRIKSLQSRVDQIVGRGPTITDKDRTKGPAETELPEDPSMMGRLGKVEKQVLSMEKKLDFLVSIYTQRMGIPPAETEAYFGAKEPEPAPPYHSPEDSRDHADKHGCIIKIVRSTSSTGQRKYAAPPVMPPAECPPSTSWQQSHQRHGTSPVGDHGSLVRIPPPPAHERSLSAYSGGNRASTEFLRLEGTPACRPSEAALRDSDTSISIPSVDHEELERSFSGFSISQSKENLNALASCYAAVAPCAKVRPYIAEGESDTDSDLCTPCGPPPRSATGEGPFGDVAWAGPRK

[10] = target: Potassium voltage-gated channel subfamily KQT member 1 (Homo sapiens) (UniProt P51787); assay: KCNQ1 channel current potentiators, confirmation, orthogonal assay for KCNQ1 potentiator project, IonWorks patch clamp, KCNQ1-CHO cells (AID 493184;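 active = current rise at least 3 SD above the untreated control mean in each of two repeat wells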); conditions: automated patch clamp current, at 10 µM; active compounds read high

CCC(C)(C)NC(=O)CN(C(=O)CCC(=O)Nc1nccs1)c1ccc2c(c1)OCO2
outcome [1]: inactive
outcome [2]: inactive
outcome [3]: inactive
outcome [4]: inactive
outcome [5]: inactive
outcome [6]: inactive

CCc1ccc(-c2cc(C(=O)NN3CCN(C)CC3)c3ccccc3n2)cc1
outcome [1]: inactive
outcome [2]: inactive
outcome [3]: inactive
inhibition [4]: 41% (active)
outcome [5]: inactive
outcome [6]: inactive

Cc1nc(C(=O)NCc2ccccc2)sc1C1(C)CC(c2cccnc2)=NO1 (stereo not drawn)
outcome [1]: inactive
inhibition [2]: 97.5% (active)
outcome [3]: inactive
outcome [4]: inactive
inhibition [5]: 114% (active)

CCCCc1nc(NCCN)c(C#N)c2c1CSC(C)(C)C2
outcome [1]: inactive
outcome [2]: inactive
outcome [3]: inactive
inhibition [4]: 56.5% (active)
outcome [5]: inactive
outcome [6]: inactive

Cc1cccc(-[n+]2c(-c3cccc(Br)c3)[nH]c3nc4ccccc4nc32)c1
outcome [1]: inactive
outcome [2]: inactive
outcome [3]: inactive
inhibition [4]: 51% (active)
outcome [5]: inactive
outcome [6]: inactive

CSCCC(NC(=O)c1ccc(=O)n(C)n1)c1nc2ccccc2[nH]1 (stereo not drawn)
outcome [1]: inactive
outcome [2]: inactive
outcome [3]: inactive
outcome [4]: inactive
outcome [5]: inactive
outcome [6]: inactive

Cc1nc(N=C(N)N)nc2c(C)cccc12
membrane potential signal change [1]: -235% (active)
inhibition [2]: 76.5% (active)
percent change from control (negative = decrease, positive = increase) [3]: -42.5% (active)
inhibition [4]: 60% (active)
inhibition [5]: 67.5% (active)
outcome [6]: inactive

Cc1cc(C)c2nc3nc(C)cc(C)c3c(N)c2c1
outcome [1]: inactive
inhibition [2]: 76.5% (active)
percent change from control (negative = decrease, positive = increase) [3]: -31% (active)
inhibition [4]: 48% (active)
outcome [5]: inactive
outcome [6]: inactive

COC(=O)c1c(NC(=O)c2ccc(S(=O)(=O)N3CCOCC3)cc2)sc2c1CCN(C(C)C)C2
membrane potential signal change [1]: -96% (active)
outcome [2]: inactive
percent change from control (negative = decrease, positive = increase) [3]: -33% (active)
inhibition [4]: 37.5% (active)
outcome [5]: inactive
outcome [6]: inactive

CCCC(=O)Nc1ccc(C(=O)NCCCn2ccnc2)cc1
outcome [1]: inactive
outcome [2]: inactive
outcome [3]: inactive
outcome [4]: inactive
outcome [5]: inactive
outcome [6]: inactive

COc1ccccc1C(CNC(=O)c1cccc(NS(=O)(=O)c2ccc(Br)cc2)c1)N(C)C (stereo not drawn)
outcome [1]: inactive
outcome [2]: inactive
outcome [3]: inactive
inhibition [4]: 32.5% (active)
inhibition [5]: 44% (active)
outcome [6]: inactive

O=[N+]([O-])c1ccccc1Nc1ccc(O)cc1
membrane potential signal change [1]: -186% (active)
outcome [2]: inactive
percent change from control (negative = decrease, positive = increase) [3]: -32% (active)
inhibition [4]: 61.5% (active)
outcome [5]: inactive
outcome [6]: inactive

CCCN(CCc1ccccc1)C1CCc2c(O)cccc2C1 (stereo not drawn)
membrane potential signal change [1]: 202% (active)
outcome [2]: inactive
percent change from control (negative = decrease, positive = increase) [3]: 45.5% (active)
inhibition [4]: 68.5% (active)
outcome [5]: inactive
activation [6]: 88.5% (active)

CCc1ccc(OCC(=O)N(Cc2ccccc2)C2CCS(=O)(=O)C2)cc1 (stereo not drawn)
outcome [1]: inactive
outcome [2]: inactive
percent change from control (negative = decrease, positive = increase) [3]: 8.5% (active)
outcome [4]: inactive
outcome [5]: inactive
outcome [6]: inactive

CN1CCN(c2nc(Nc3ccc(O)cc3)nc3ccccc23)CC1
membrane potential signal change [1]: -221% (active)
inhibition [2]: 65.5% (active)
percent change from control (negative = decrease, positive = increase) [3]: -38% (active)
inhibition [4]: 71% (active)
inhibition [5]: 67.5% (active)
outcome [6]: inactive

CN1CCN(c2ccc([N+](=O)[O-])c(Sc3nc4ccccc4[nH]3)c2)CC1
membrane potential signal change [1]: -66.5% (active)
outcome [2]: inactive
percent change from control (negative = decrease, positive = increase) [3]: -14.5% (active)
inhibition [4]: 58.5% (active)
inhibition [5]: 52.5% (active)
outcome [6]: inactive

CC(C)c1ccc(NC(=O)Cn2ncc3ccccc32)cc1
outcome [1]: inactive
outcome [2]: inactive
outcome [3]: inactive
outcome [4]: inactive
outcome [5]: inactive
outcome [6]: inactive

COc1cc(CNCCN(C)C)ccc1OCc1c(F)cccc1Cl
membrane potential signal change [1]: 142% (active)
outcome [2]: inactive
percent change from control (negative = decrease, positive = increase) [3]: 15.5% (active)
inhibition [4]: 49% (active)
outcome [5]: inactive
activation [6]: 56% (active)

O=C(CN1CCCCCC1)N1c2ccccc2Sc2ccc(C(F)(F)F)cc21
membrane potential signal change [1]: 122% (active)
outcome [2]: inactive
percent change from control (negative = decrease, positive = increase) [3]: 18.5% (active)
outcome [4]: inactive
inhibition [5]: 46.5% (active)
outcome [6]: inactive

COc1cc2c(cc1OC)C(/C=C/c1ccco1)=NCC2
membrane potential signal change [1]: -362% (active)
inhibition [2]: 83% (active)
percent change from control (negative = decrease, positive = increase) [3]: -64% (active)
inhibition [4]: 62% (active)
inhibition [5]: 72.5% (active)
outcome [6]: inactive

O=C1c2ccccc2C(=O)c2c1cccc2N1CCN(CCO)CC1
membrane potential signal change [1]: -367% (active)
inhibition [2]: 64% (active)
percent change from control (negative = decrease, positive = increase) [3]: -80.5% (active)
inhibition [4]: 60% (active)
inhibition [5]: 78.5% (active)
outcome [6]: inactive

CC(C)(C)n1nnnc1C(c1ccc2ncccc2c1)N1CCSCC1 (stereo not drawn)
outcome [1]: inactive
outcome [2]: inactive
percent change from control (negative = decrease, positive = increase) [3]: 19% (active)
inhibition [4]: 33% (active)
inhibition [5]: 84% (active)
activation [6]: 140% (active)

CCCCN(C)CCCNC(=O)c1cc(-c2cccs2)nc2ccccc12
outcome [1]: inactive
outcome [2]: inactive
percent change from control (negative = decrease, positive = increase) [3]: -13% (active)
inhibition [4]: 65.5% (active)
outcome [5]: inactive
outcome [6]: inactive

Cc1nnc(C)n1/N=C/c1cc(Br)cc(Br)c1O
activation [7]: 145% (active)
outcome [8]: inactive
outcome [9]: inactive
outcome [10]: inactive

CCCCCCn1cc(C(=O)O)c(=O)c2cc(F)c(N3CCCCC3)cc21
outcome [1]: inactive
outcome [2]: inactive
percent change from control (negative = decrease, positive = increase) [3]: 11% (active)
outcome [4]: inactive
outcome [5]: inactive
activation [6]: 39.5% (active)

CCN1CCN(c2nc(Nc3cc(OC)ccc3OC)nc(Nc3cc(OC)ccc3OC)n2)CC1
outcome [1]: inactive
outcome [2]: inactive
outcome [3]: inactive
inhibition [4]: 55.5% (active)
outcome [5]: inactive
outcome [6]: inactive
